Anthrax LT inh – anthrax lethal toxin internalization inhibition; Cells, anthrax lethal toxin internalization, FRET ratio (460/530); Potency, µM (titrated, usually from 40 µM), inactives show at the highest dose activity change, negative = inhibition, hits mostly inhibitors; hit rate 0.67% among 70,000; AID 912; also: % is scaled to controls: 0 for no effect and ±100 for the full control effect; nearly all actives have a fitted effect of over 50% in size
Prx2 Sm inh – blocks S. mansoni peroxiredoxin 2 enzymatic activity. AID 448. hit rate 0.07% among 65,000. Potency, µM. S. mansoni Prx2 activity coupled to TGR/GSH (TGR is thioredoxin glutathione reductase), NADPH fluorescence loss, qHTS
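Prx2 activity was followed as the loss of NADPH fluorescence (ex 365/em 450 nm), read every 30 sec for 8 min after H2O2 start. The enzyme mix (50 nM Prx2, 25 nM TGR, GSH, NADPH; pH 7.4 phosphate buffer) was incubated with compound for 15 min at room temperature first.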
AmpC inh no det – inhibitors of E. coli AmpC beta-lactamase without detergent | AID 585 | AmpC nitrocefin hydrolysis, absorbance 480 nm, no detergent | Potency, µM (highest dose often 28.7 µM), for the others: top-dose activity change, negative = inhibition | hit rate 1.8% among 71,000 | P00811; also: % of control where 0% means no effect
Target sequence (P00811 whole entry, looked up): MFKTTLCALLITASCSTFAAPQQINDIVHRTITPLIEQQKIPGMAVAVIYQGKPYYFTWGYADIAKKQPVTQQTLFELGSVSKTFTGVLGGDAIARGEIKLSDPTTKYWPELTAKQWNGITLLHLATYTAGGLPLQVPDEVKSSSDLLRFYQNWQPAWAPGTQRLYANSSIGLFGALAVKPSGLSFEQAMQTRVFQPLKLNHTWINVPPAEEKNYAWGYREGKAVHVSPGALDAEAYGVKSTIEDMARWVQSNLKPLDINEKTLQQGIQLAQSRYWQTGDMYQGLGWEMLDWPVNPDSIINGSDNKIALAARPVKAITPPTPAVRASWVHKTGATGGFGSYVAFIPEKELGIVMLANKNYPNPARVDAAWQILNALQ
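Enzyme, pH 7.0 phosphate. Compound titrations were pre-incubated with AmpC for 15 min at room temperature before nitrocefin (stock 800 uM) addition; product formation was recorded at 480 nm every 20 s for 4 min.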
AmpC det inh – inhibitors of E. coli AmpC beta-lactamase with detergent | P00811 | purified AmpC, nitrocefin hydrolysis with detergent | AID 584 | Potency, µM (doses to about 28.7 µM), without a hit: at the highest dose activity change, negative = inhibition | hit rate 0.09% among 71,000; active = well fitted curve in the direction sought with a large enough effect; inconclusive = small, poorly fitted or top-dose-only effect; also: % is scaled to controls: 0 for no effect and ±100 for the full control effect
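E. coli AmpC (5.3 nM) in 20 mM phosphate pH 7.0 with 0.01% Triton X-100, preincubated 15 min RT with compound; nitrocefin (2 uL of 800 uM stock) hydrolysis followed by 480 nm absorbance every 20 s over 4 min.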
Numbers without * were called inactive; ? = inconclusive; · = no result given; [ ] = remark or other dose. Sampled rows, rich in hits. Any-hit rate of the full collection: about 2.4%. Unless noted, calls follow the shape of the full dose curve. Potency is read from the fitted curve at half-maximal effect.

SMILES	Anthrax LT inh	Prx2 Sm inh	AmpC inh no det	AmpC det inh
COC(=O)NC(c1cccc(C)c1)[C@]1(C(C)=O)CCCC1=O (some centres not stated)	-9%[8 µM]	·	·	·
Cc1ccc(-c2nc(CS(=O)CC(=O)NCCN(CC(C)C)CC(C)C)c(C)o2)cc1 (configuration not stated)	-10%	>57	92%	-3%
CCCCN(C)S(=O)(=O)c1ccc(C(=O)Nc2nnc(-c3cccs3)o2)cc1	-4%	>57	16µM*	-1%
C[C@@]12CC[C@@H]3c4ccc(O)cc4CC[C@H]3[C@H]1C[C@@H](O)[C@H]2O	?	>57	2%[12.8 µM]	0%[12.8 µM]
CCCCC(CC)COCC1CO1 (configuration not stated)	-2%	·	-4%	7%
COc1cccc(C2CC(c3ccccc3)Nc3nc(N)nn32)c1 (configuration not stated)	4%	>57	4µM*[single pt active]	9%
CC(=O)c1cccc(NC(=O)CC2Oc3ccc(C)cc3NC2=O)c1 (configuration not stated)	-5%	>57	4µM*[single pt active]	8%
CCCCOCCOCCOCc1cc2c(cc1CCC)OCO2	?	·	50%	8%
COc1ccc2c(c1)c(CC(=O)O)c(C)n2C(=O)c1ccc(Cl)cc1	?	>57	-1%	3%
COc1cccc(-c2nc(NCCNC(C)=O)c3ccccc3n2)c1	9%	>57	12%	10%
CCOC(=O)N1CCC(Nc2c(NCCN3CCN(Cc4ccccc4)CC3)c(=O)c2=O)CC1	-7%	>57	3%	0%
COc1cc(-c2nc(-c3ccc(Br)o3)no2)cc(OC)c1OC	-24%	>57	4µM*[single pt active]	15%
COc1ccc(NC(=O)NCCN2C(=O)C3C4C=CC(C4)C3C2=O)cc1 (configuration not stated)	9%	>57	2.5µM*[single pt active]	12%
CN1CCc2c(sc3c2C(=O)NC(c2ccco2)N3)C1 (configuration not stated)	?	>57	9%	22%
O=C(NCCN1CCN(C(=O)NC2CCCCC2)CC1)NC1CCCCC1	-4%	>57	12%	-6%
O=C(Cn1c(=O)oc2cc(S(=O)(=O)N3CCCC3)ccc21)NCc1ccccn1	-4%	>57	4µM*[single pt active]	12%
O=C(Oc1cc2oc(=O)c3c(c2cc1Cl)CCCC3)c1ccco1	?	19*	-7%	7%
COc1cccc(C2=NOC(C(=O)N3CCN(C(=O)c4ccco4)CC3)C2)c1 (configuration not stated)	4%	>57	2.5µM*[single pt active]	19%
Cc1cc2n(n1)C(c1ccsc1)Nc1ccccc1-2 (configuration not stated)	-8%	>57	10%	-5%
OCCN1CCN(C(c2cccs2)c2ccc3cccnc3c2O)CC1 (configuration not stated)	?	>57	13µM*	-7%
Cc1ccc(-c2nnc3n2N=C(c2ccccc2)CS3)cc1	-18%	>57	8%	13%
O=C1c2ccccc2C(Nc2cccnc2)N1Cc1ccc2c(c1)OCO2 (configuration not stated)	0%	>57	3.2µM*[single pt active]	13%
CC(C)Cc1cc(C(=O)Nc2cc(Cl)ccc2Cl)no1	-14%	>57	4µM*[single pt active]	13%
Oc1cc(CN2COc3ccccc32)c(O)cc1CNC1CCCCC1	?	>57	-4%[5.75 µM]	0%[5.75 µM]
Cc1ccc(-c2nc(CS(=O)CC(=O)NCCN3CCOCC3)c(C)o2)cc1 (configuration not stated)	-4%	>57	4µM*[single pt active]	7%
SMILES	Anthrax LT inh	Prx2 Sm inh	AmpC inh no det	AmpC det inh
COc1ccc2[nH]cc(CCNc3ncncc3-c3ccccc3C)c2c1	10µM*	>57	11%	-4%
Oc1ccc(Cl)cc1-c1cc(-c2ccccc2)n[nH]1	?	>57	4µM*[single pt active]	19%
Cc1cnc(CNc2ncncc2-c2ccccc2C)cn1	-5%	>57	9%	9%
C1CCC(C(C[C@@H]2CCCCN2)C2CCCCC2)CC1	7%[3.58 µM]	>57	9%[12.8 µM]	-2%[12.8 µM]
Cc1noc(C)c1S(=O)(=O)N1CCCC(C(=O)Nc2ccc(Cl)cn2)C1 (configuration not stated)	-2%	>57	11%	-4%
O=CNc1ncn[nH]1	-9%[8 µM]	>57	-2%[5.75 µM]	-3%[5.75 µM]
C=Cc1c(C)c2cc3nc(cc4[nH]c(cc5nc(cc1[nH]2)C(C)=C5CCC(=O)O)c(CCC(=O)OC)c4C)[C@@]1(C)C3=CC=C(C(=O)OC)[C@H]1C(=O)OC (tested in a mixture with another compound)	0%[3.58 µM]	>57	90%[12.8 µM]	-4%[12.8 µM]
COc1cccc(CNc2nc3ccccc3n2CCN2CCCCC2)c1	2%	>57	50%	-3%
COc1ccc(C2C(C(C)=O)=C(C)Nc3ncnn32)cc1OC (configuration not stated)	?	>57	-5%	0%
O=C(c1cccc(F)c1)N1CCC2(CCCN(c3ccc(-c4ccccc4)cc3)C2)CC1	-22%	>57	46%	0%
CC1(C)S[C@@H]2[C@H](NC(=O)C3(N)CCCCC3)C(=O)N2[C@@H]1C(=O)O	-27%[8 µM]	>57	0.01µM*	0.01µM*
COc1ccccc1NC(=O)NCCN1C(=O)C2C3C=CC(C3)C2C1=O (configuration not stated)	-1%	>57	4µM*[single pt active]	11%
O=C(O)C1=CC(=C(c2ccc(O)c(C(=O)O)c2)c2ccc(O)c(C(=O)O)c2)C=CC1=O	?	>57	7.9µM*	10µM*
CC(C)=CCc1c2c(c3occ(-c4ccc(O)c(O)c4)c(=O)c3c1O)C=CC(C)(C)O2	?	>57	4µM*[single pt active]	-3%[5.75 µM]
COc1ccc(CN2C(=O)C3C4C=CC(C4)C3C2=O)cc1 (configuration not stated)	3%	>57	0%	-3%
CSc1nnc(Cn2c(=O)sc3ccccc32)n1C	-12%	>57	4µM*[single pt active]	12%
Cc1ccccc1OCc1nc(-c2ccc(NC(=O)c3ccc4c(c3)OCO4)cc2)no1	-8%	>57	13µM*	-2%
NC1=NC(S)C2N=CN=C2N1 (configuration not stated)	-5%	·	-9%	11%
COc1ccc(S(=O)(=O)Cc2ccc(C(=O)NC3CC3)o2)cc1	9%	>57	0%	4%
O=C1C2C3C=CC(C3)C2C(=O)N1CCCCN1C(=O)C2C3C=CC(C3)C2C1=O (configuration not stated)	-2%	>57	1%	-3%
Cc1c(C(=O)N2CCCC2)oc2c1-c1[nH]ncc1CC2	6%	>57	4µM*[single pt active]	10%
COc1ccc(-c2nc(CSCC(=O)N3CCN(c4cccc(C)c4)C(C)C3)c(C)o2)cc1OC (configuration not stated)	10µM*	>57	152%	10%
C[N+](C)(C)CCC(=O)c1cccc2ccccc12	25µM*	>57	0%	-3%
Cc1cccc(OCC(O)CN2C(C)(C)CC(O)CC2(C)C)c1C (configuration not stated)	-3%	>57	15%	-1%
O=C(O)c1ccccc1-c1c2cc(Br)c(=O)cc-2oc2[c]([Hg])c(O)c(Br)cc12	?	0.037*	-17%[12.8 µM]	-3%[12.8 µM]
SMILES	Anthrax LT inh	Prx2 Sm inh	AmpC inh no det	AmpC det inh
CC(=O)N1CCN(c2ccc(NCc3ccc(C)s3)cc2)CC1	-7%	>57	4µM*[single pt active]	14%
CCN(CC)CCCNC(=O)c1cc2c(-c3ccc(Cl)cc3)nn(C)c2s1	2.5µM*	>57	4µM*[single pt active]	14%
O=C(c1ccco1)N1CCC2(CC1)CN(c1ccccc1)C2	2%	>57	54%	6%
CSC(N)=NCCC[C@@H](N)C(=O)O	?	>57	-2%	0%
Clc1ccc(OCc2nn3c(C4CCCCC4)nnc3s2)c(Cl)c1	2%	>57	35%	-1%
COC(=O)C1=C(C)N(Cc2ccccc2)C2=C3C(=O)N(C)C(=O)C3[C@@](O)(C(=O)OC)C(=O)N2C1c1ccccc1 (some centres not stated)	-6%[8 µM]	·	·	·

Compound activity from PubChem.
